Key:
Details in all cases: concentration: 1 μM, replicates: in singlicate; n = 1
DCAMKL2 = test system: T1, DCAMKL2
T1 construct: gene DCLK2

DCAMKL3 = test system: T2, DCAMKL3
T2 construct: gene DCLK3

DDR1 = test system: DDR1
DDR2 = test system: DDR2
DLK = test system: T3, DLK
T3 construct: gene MAP3K12

DMPK2 = test system: T4, DMPK2
T4 construct: gene CDC42BPG

DMPK = test system: DMPK
DRAK1 = test system: T5, DRAK1
T5 construct: gene STK17A

DRAK2 = test system: T6, DRAK2
T6 construct: gene STK17B

DYRK1A = test system: DYRK1A
DYRK1B = test system: DYRK1B
DYRK2 = test system: DYRK2
EGFR = test system: EGFR
EIF2AK1 = test system: EIF2AK1
EPHA1 = test system: EPHA1
EPHA2 = test system: EPHA2
EPHA3 = test system: EPHA3
EPHA4 = test system: EPHA4
EPHA5 = test system: EPHA5
EPHA6 = test system: EPHA6
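Also: KINOMEscan kinase panel screen.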

SMILES | %Inh (DCAMKL2) | %Inh (DCAMKL3) | %Inh (DDR1) | %Inh (DDR2) | %Inh (DLK) | %Inh (DMPK2) | %Inh (DMPK) | %Inh (DRAK1) | %Inh (DRAK2) | %Inh (DYRK1A) | %Inh (DYRK1B) | %Inh (DYRK2) | %Inh (EGFR) | %Inh (EIF2AK1) | %Inh (EPHA1) | %Inh (EPHA2) | %Inh (EPHA3) | %Inh (EPHA4) | %Inh (EPHA5) | %Inh (EPHA6)
COc1ccc(-c2coc3ccc(-c4nnc(SCc5ccc(OC)c(C(F)(F)F)c5)o4)cc23)cc1 | 8% | 0% | 2% | 0% | 0% | 0% | 0% | 0% | 0% | 0% | 0% | 14% | 0% | 5% | 0% | 2% | 0% | 8% | 18% | 17%
CN1CCN(Cc2cccc(-c3ccc4c(Nc5ccc(Oc6ccccc6)cc5)ccnc4c3)c2)CC1 [GW578342] | 1% | 59% | 9% | 33% | 41% | 0% | 0% | 10% | 0% | 1% | 13% | 0% | 87% | 0% | 0% | 4% | 3% | 0% | 0% | 7%
O=C(Nc1n[nH]c2cc(-c3ccoc3)ccc12)C1CC1 [SB-738481] | 0% | 0% | 0% | 5% | 0% | 24% | 0% | 24% | 0% | 61% | 23% | 75% | 6% | 0% | 13% | 0% | 0% | 5% | 2% | 9%
CN(c1ccc(NC(=O)Nc2cc(C(F)(F)F)ccc2F)cc1)c1ccnc(Nc2ccc(S(N)(=O)=O)cc2)n1 [GW809893] | 2% | 6% | 97.6% | 93.9% | 14% | 9% | 0% | 0% | 18% | 17% | 10% | 14% | 4% | 10% | 97.4% | 96.1% | 78% | 96.9% | 97.5% | 98.5%
CCn1c(-c2nonc2N)nc2c(C#CC(C)(C)O)nc(OC[C@H](N)c3ccccc3)cc21 [GSK943949] | 0% | 19% | 4% | 12% | 0% | 0% | 0% | 13% | 19% | 4% | 0% | 9% | 12% | 0% | 2% | 5% | 0% | 0% | 0% | 0%
CN(C)S(=O)(=O)c1cc(-c2ccc3nccc(-c4cccc(S(N)(=O)=O)c4)c3c2)cnc1N [GSK1669921] | 6% | 0% | 100% | 5% | 0% | 0% | 10% | 0% | 0% | 37% | 0% | 44% | 18% | 8% | 10% | 9% | 0% | 20% | 0% | 18%
Fc1ccc(-c2ncn(C3CCNCC3)c2-c2ccnc(Oc3ccc(-c4ccccc4)cc3)n2)cc1 [SB-245391] | 3% | 18% | 2% | 10% | 7% | 86% | 5% | 0% | 15% | 0% | 25% | 36% | 3% | 12% | 19% | 0% | 0% | 19% | 9% | 17%
COc1cc2c(cc1OCCN1CCNCC1)ncc1c3ccc(C#N)cc3[nH]c21 | 3% | 4% | 0% | 1% | 85% | 0% | 5% | 99.5% | 99.6% | 93.1% | 63% | 73% | 26% | 0% | 3% | 3% | 0% | 1% | 2% | 0%
O=C(Nc1ccccc1F)NC1CCN(c2ccnc(Nc3ccc(F)cc3)n2)CC1 [GSK1379800] | 0% | 0% | 0% | 31% | 24% | 4% | 0% | 0% | 0% | 4% | 12% | 0% | 47% | 0% | 0% | 0% | 0% | 5% | 0% | 5%
c1ccc(Oc2ccc(Nc3ccnc4cc(-c5ccc(CNCCN6CCOCC6)o5)ccc34)cc2)nc1 [GW567145] | 0% | 0% | 0% | 50% | 49% | 0% | 0% | 2% | 54% | 0% | 0% | 15% | 39% | 0% | 72% | 12% | 17% | 0% | 0% | 0%

From publication PMC5540273 (PLoS ONE, 2017)
